In PubChem BioAssay AID1159580 (chemical genetic matrix, 2015):
Several values for one entry are separate records, joined by “and”; a condition that tells them apart may be missing. Equal entries are not always repeated. In all, about 5,500 compounds went through this assay and about 2,000 (36%) were called active. Roughly 18% stayed inconclusive and do not appear here. Rule as the data show it: active = normalized growth mostly below about 0.91 (no sharp cut-off); inconclusive = no clear call, values can overlap the other calls; inactive = mostly above about 0.92. The list shows a part of the results.

Experiment: chemical genetic growth profiling, strain panel (AID 1159580);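 also: tested at 20 µM; growth read once vehicle control cultures reached saturation at 30 °C; 1 = growth at the plate median or of vehicle wells; lower values mean less growth of the strain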
Details: growth OD

Measured: normalized growth

CC(C)(C)NCC(O)c1ccccc1Cl (stereo unspecified)
inactive: S. cerevisiae deletion strains, locus YJR075W, strain HOC1, active compounds read low 1.01 and 1.04 | S. cerevisiae deletion strains, locus YKL009W, strain mrt4, active compounds read low 0.96 | S. cerevisiae deletion strains, locus YKL068W, active compounds read low 0.991 | S. cerevisiae deletion strains, locus YKL085W, strain MDH1 (second series), active compounds read low 0.983 | S. cerevisiae deletion strains, locus YKL085W, strain MDH1, active compounds read low 0.983 | S. cerevisiae deletion strains, locus YKL160W, strain elf1, active compounds read low 1.02 | S. cerevisiae deletion strains, locus YKL190W, strain CNB1, active compounds read low 0.995 | S. cerevisiae deletion strains, locus YKR001C, strain vps1, active compounds read low 0.976 | S. cerevisiae deletion strains, locus YKR026C, strain gcn3, active compounds read low 0.994 | S. cerevisiae deletion strains, locus YKR091W, strain srl3, active compounds read low 0.997 | S. cerevisiae deletion strains, locus YLL001W, strain dnm1, active compounds read low 1 | S. cerevisiae deletion strains, locus YLL026W, active compounds read low 0.983 | S. cerevisiae deletion strains, locus YLL041C, strain sdh2, active compounds read low 0.997 | S. cerevisiae deletion strains, locus YLR027C, strain aat2, active compounds read low 0.992 | S. cerevisiae deletion strains, locus YLR039C, strain RIC1, active compounds read low 0.923 | S. cerevisiae deletion strains, locus YLR058C, strain SHM2, active compounds read low 0.975 | S. cerevisiae deletion strains, locus YLR102C, strain apc9, active compounds read low 0.986 | S. cerevisiae deletion strains, locus YLR113W, strain HOG1, active compounds read low 1.01 | S. cerevisiae deletion strains, locus YLR221C, strain rsa3, active compounds read low 1.01 | S. cerevisiae deletion strains, locus YLR258W, strain gsy2, active compounds read low 0.974 | S. cerevisiae deletion strains, locus YLR262C, strain YPT6 (second series), active compounds read low 0.997 | S. cerevisiae deletion strains, locus YLR262C, strain YPT6, active compounds read low 0.887 | S. cerevisiae deletion strains, locus YLR268W, strain sec22, active compounds read low 1.09 | S. cerevisiae deletion strains, locus YLR320W, strain mms22, active compounds read low 0.981 | S. cerevisiae deletion strains, locus YLR330W, strain CHS5, active compounds read low 0.992 | S. cerevisiae deletion strains, locus YLR342W, strain FKS1 (second series), active compounds read low 0.967 | S. cerevisiae deletion strains, locus YLR342W, strain FKS1, active compounds read low 0.999 | S. cerevisiae deletion strains, locus YLR357W, strain rsc2, active compounds read low 0.982 | S. cerevisiae deletion strains, locus YLR370C, strain arc18, active compounds read low 0.997 | S. cerevisiae deletion strains, locus YLR371W, strain rom2, active compounds read low 0.982 | S. cerevisiae deletion strains, locus YLR384C, strain iki3, active compounds read low 0.989 | S. cerevisiae deletion strains, locus YLR418C, strain cdc73, active compounds read low 0.993 | S. cerevisiae deletion strains, locus YML016C, strain PPZ1, active compounds read low 0.99 | S. cerevisiae deletion strains, locus YML032C, strain rad52, active compounds read low 1.02 | S. cerevisiae deletion strains, locus YML120C, strain ndi1, active compounds read low 1.01 | S. cerevisiae deletion strains, locus YML124C, strain tub3, active compounds read low 0.984 | S. cerevisiae deletion strains, locus YMR058W, strain fet3, active compounds read low 0.997 | S. cerevisiae deletion strains, locus YMR078C, strain ctf18, active compounds read low 0.982 | S. cerevisiae deletion strains, locus YMR125W, strain sto1, active compounds read low 0.962 | S. cerevisiae deletion strains, locus YMR129W, active compounds read low 0.967 | S. cerevisiae deletion strains, locus YMR205C, strain PFK2, active compounds read low 0.951 | S. cerevisiae deletion strains, locus YMR223W, strain ubp8, active compounds read low 0.96 | S. cerevisiae deletion strains, locus YMR231W, strain pep5, active compounds read low 0.998 | S. cerevisiae deletion strains, locus YMR263W, strain SAP30, active compounds read low 0.993 and 0.995 | S. cerevisiae deletion strains, locus YMR307W, strain GAS1, active compounds read low 0.994 and 0.992 | S. cerevisiae deletion strains, locus YNL067W, strain RPL9B, active compounds read low 1.02 | S. cerevisiae deletion strains, locus YNL071W, strain lat1, active compounds read low 1 | S. cerevisiae deletion strains, locus YNL128W, strain TEP1, active compounds read low 0.962 | S. cerevisiae deletion strains, locus YNL153C, strain GIM3, active compounds read low 1.01 | S. cerevisiae deletion strains, locus YNL175C, strain NOP13, active compounds read low 1.02 | S. cerevisiae deletion strains, locus YNL183C, strain NPR1, active compounds read low 0.939 | S. cerevisiae deletion strains, locus YNL197C, strain WHI3, active compounds read low 0.981 | S. cerevisiae deletion strains, locus YNL209W, strain ssb2, active compounds read low 1 | S. cerevisiae deletion strains, locus YNL224C, strain SQS1, active compounds read low 1.01 | S. cerevisiae deletion strains, locus YNL233W, strain BNI4, active compounds read low 1.02 | S. cerevisiae deletion strains, locus YNL248C, strain rpa49, active compounds read low 1.02 | S. cerevisiae deletion strains, locus YNL250W, strain rad50, active compounds read low 0.976 | S. cerevisiae deletion strains, locus YNL271C, strain bni1, active compounds read low 0.987 | S. cerevisiae deletion strains, locus YNL298W, strain CLA4, active compounds read low 0.975 | S. cerevisiae deletion strains, locus YNL307C, strain MCK1, active compounds read low 0.992 | S. cerevisiae deletion strains, locus YNL322C, strain KRE1 (second series), active compounds read low 0.989 | S. cerevisiae deletion strains, locus YNL322C, strain KRE1, active compounds read low 0.996 and 1 | S. cerevisiae deletion strains, locus YNR049C, strain mso1, active compounds read low 0.994 | S. cerevisiae deletion strains, locus YNR052C, strain pop2, active compounds read low 0.985 | S. cerevisiae deletion strains, locus YOL006C, strain TOP1, active compounds read low 1.03 | S. cerevisiae deletion strains, locus YOL012C, strain htz1 0.982 | S. cerevisiae deletion strains, locus YOL147C, strain pex11, active compounds read low 0.992 | S. cerevisiae deletion strains, locus YOR001W, strain rrp6, active compounds read low 0.996 | S. cerevisiae deletion strains, locus YOR061W, strain CKA2, active compounds read low 0.969 | S. cerevisiae deletion strains, locus YOR069W, strain VPS5, active compounds read low 0.991 | S. cerevisiae deletion strains, locus YOR070C, strain gyp1, active compounds read low 0.992 | S. cerevisiae deletion strains, locus YOR080W, strain dia2, active compounds read low 0.974 | S. cerevisiae deletion strains, locus YOR083W, strain WHI5 (second series), active compounds read low 1.02 | S. cerevisiae deletion strains, locus YOR083W, strain WHI5, active compounds read low 1.01 | S. cerevisiae deletion strains, locus YOR106W, strain vam3, active compounds read low 1.01 | S. cerevisiae deletion strains, locus YOR136W, strain idh2, active compounds read low 0.983 | S. cerevisiae deletion strains, locus YOR144C, strain elg1, active compounds read low 0.996 | S. cerevisiae deletion strains, locus YOR184W, strain ser1, active compounds read low 0.98 | S. cerevisiae deletion strains, locus YOR231W, strain MKK1, active compounds read low 0.99 | S. cerevisiae deletion strains, locus YOR265W, strain rbl2, active compounds read low 0.99 | S. cerevisiae deletion strains, locus YOR270C, strain vph1, active compounds read low 1.05 | S. cerevisiae deletion strains, locus YOR290C, strain snf2, active compounds read low 0.956 | S. cerevisiae deletion strains, locus YOR316C, strain cot1, active compounds read low 0.995 | S. cerevisiae deletion strains, locus YPL051W, strain arl3, active compounds read low 0.999 | S. cerevisiae deletion strains, locus YPL055C, strain LGE1, active compounds read low 0.989 and 1 | S. cerevisiae deletion strains, locus YPL078C, strain atp4, active compounds read low 1.01 | S. cerevisiae deletion strains, locus YPL106C, strain sse1, active compounds read low 0.944 | S. cerevisiae deletion strains, locus YPL240C, strain hsp82, active compounds read low 0.994 | S. cerevisiae deletion strains, locus YPL241C, strain CIN2, active compounds read low 0.984 and 1 | S. cerevisiae deletion strains, locus YPL256C, strain CLN2, active compounds read low 0.984 | S. cerevisiae deletion strains, locus YPR119W, strain clb2, active compounds read low 0.987 | S. cerevisiae deletion strains, locus YPR141C, strain kar3, active compounds read low 0.982 | S. cerevisiae deletion strains, locus YPR163C, strain tif3, active compounds read low 0.981 | S. cerevisiae deletion strains, locus YPR167C, strain met16, active compounds read low 0.993 | S. cerevisiae deletion strains, strain wtn01, active compounds read low 1.01 | S. cerevisiae strains, strain wild type, active compounds read low 0.988
